Data taken from publication PMC7862700, “An all-to-all approach to the identification of sequence-specific readers for epigenetic DNA modifications on cytosine”.

Legend:
Experiment in all cases: DAPPL (digital affinity profiling via proximity ligation, sequencing); 10 mM Tris-HCl pH 7.5, 50 mM NaCl, 1 mM DTT, 4% glycerol, room temperature, 30 min; GST-TFs on glutathione beads, 16-mer random dsDNA library, 0.1% formaldehyde crosslink after washing; high values mean tight binding
FEV = biological target: T1, FEV (Homo sapiens, UniProt Q99581 1-238); conditions: protein: recombinant; tags: N-terminal GST; dsDNA, one strand shown
T1 sequence: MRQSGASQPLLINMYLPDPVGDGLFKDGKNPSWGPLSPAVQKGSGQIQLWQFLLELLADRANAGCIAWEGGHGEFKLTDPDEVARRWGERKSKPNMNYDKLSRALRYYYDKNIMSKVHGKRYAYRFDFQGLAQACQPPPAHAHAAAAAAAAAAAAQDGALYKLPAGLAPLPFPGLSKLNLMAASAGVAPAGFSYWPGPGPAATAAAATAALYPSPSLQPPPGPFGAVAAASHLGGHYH
Method in brief: (§1)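 After expression in yeast as GST fusions, human transcription factors were bound to glutathione beads, DNA-barcoded and mixed with a tag-only sample. The pools were incubated with 200 nmole of a 16-mer random double-stranded DNA library in Tris/NaCl/DTT/glycerol buffer (30 min, room temperature), washed and crosslinked with 0.1% formaldehyde. Proximity ligation with BsaI/T4 ligase ran for 1 h at 37 °C, before PCR amplification and sequencing on an Illumina NextSeq500. Binding signal is a hexamer's read frequency for a factor divided by its frequency for the tag-only sample.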

ETV5 = ETV5 (Homo sapiens, UniProt P41161 1-510); conditions: protein: recombinant; tags: N-terminal GST; dsDNA, one strand shown
Method in brief: as §1

HSF1 = HSF1 (Homo sapiens, UniProt Q00613 1-529); conditions: protein: recombinant; tags: N-terminal GST; chain copies: 3; dsDNA, one strand shown
Method in brief: as §1

SPIC = biological target: T2, SPIC (Homo sapiens, UniProt Q8N5J4 1-248); conditions: protein: recombinant; tags: N-terminal GST; dsDNA, one strand shown
T2 sequence: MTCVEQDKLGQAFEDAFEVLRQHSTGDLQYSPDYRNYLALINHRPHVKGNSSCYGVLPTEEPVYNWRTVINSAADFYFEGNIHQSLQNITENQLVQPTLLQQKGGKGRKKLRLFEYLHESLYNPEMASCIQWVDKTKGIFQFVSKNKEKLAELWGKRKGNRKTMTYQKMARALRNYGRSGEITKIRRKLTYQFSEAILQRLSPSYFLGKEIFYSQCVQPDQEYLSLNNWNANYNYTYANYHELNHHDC
Method in brief: as §1

ELF4 = ELF4 (Homo sapiens, UniProt Q99607 1-663); conditions: protein: recombinant; tags: N-terminal GST; dsDNA, one strand shown
Method in brief: as §1

ELK4 = biological target: T3, ELK4 (Homo sapiens, UniProt P28324-2 1-405); conditions: protein: recombinant; tags: N-terminal GST; dsDNA, one strand shown
T3 sequence: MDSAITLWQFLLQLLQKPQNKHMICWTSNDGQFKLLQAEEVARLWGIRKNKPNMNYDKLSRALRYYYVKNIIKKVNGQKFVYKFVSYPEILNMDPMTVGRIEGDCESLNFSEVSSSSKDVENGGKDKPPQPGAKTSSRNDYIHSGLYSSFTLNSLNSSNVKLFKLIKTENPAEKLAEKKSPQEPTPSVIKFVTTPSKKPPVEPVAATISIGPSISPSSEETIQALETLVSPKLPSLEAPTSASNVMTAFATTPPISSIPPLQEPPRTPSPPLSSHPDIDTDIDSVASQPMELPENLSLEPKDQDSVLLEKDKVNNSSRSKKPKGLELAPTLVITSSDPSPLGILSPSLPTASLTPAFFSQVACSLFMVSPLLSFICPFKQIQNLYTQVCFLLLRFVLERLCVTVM
Method in brief: as §1

ETV2 = biological target: T4, ETV2 (Homo sapiens, UniProt O00321 1-342); conditions: protein: recombinant; tags: N-terminal GST; dsDNA, one strand shown
T4 sequence: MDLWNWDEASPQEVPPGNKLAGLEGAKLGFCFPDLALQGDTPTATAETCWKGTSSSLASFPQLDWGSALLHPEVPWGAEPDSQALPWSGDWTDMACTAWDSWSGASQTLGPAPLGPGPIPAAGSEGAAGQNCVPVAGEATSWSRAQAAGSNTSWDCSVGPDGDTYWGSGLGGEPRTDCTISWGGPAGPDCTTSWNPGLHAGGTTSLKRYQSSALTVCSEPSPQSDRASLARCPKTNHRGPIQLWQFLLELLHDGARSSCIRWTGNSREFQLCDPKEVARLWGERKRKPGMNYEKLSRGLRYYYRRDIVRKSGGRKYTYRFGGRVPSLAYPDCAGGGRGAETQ
Method in brief: as §1

ELF3 = biological target: T5, ELF3 (Homo sapiens, UniProt P78545 1-371); conditions: protein: recombinant; tags: N-terminal GST; dsDNA, one strand shown
T5 sequence: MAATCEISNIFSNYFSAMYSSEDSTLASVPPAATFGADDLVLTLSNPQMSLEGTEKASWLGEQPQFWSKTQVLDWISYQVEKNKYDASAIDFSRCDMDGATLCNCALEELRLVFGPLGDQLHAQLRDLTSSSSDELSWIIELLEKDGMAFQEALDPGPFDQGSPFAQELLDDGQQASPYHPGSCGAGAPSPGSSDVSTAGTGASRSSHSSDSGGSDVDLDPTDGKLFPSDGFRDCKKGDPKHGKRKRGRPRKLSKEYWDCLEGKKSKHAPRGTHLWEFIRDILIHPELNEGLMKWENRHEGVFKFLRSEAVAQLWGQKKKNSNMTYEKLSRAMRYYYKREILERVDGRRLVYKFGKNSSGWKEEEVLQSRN
Method in brief: as §1

ETV1 = ETV1 (Homo sapiens, UniProt P50549 1-477); conditions: protein: recombinant; tags: N-terminal GST; dsDNA, one strand shown
Method in brief: as §1

HSF1, sequence (Q00613 whole entry): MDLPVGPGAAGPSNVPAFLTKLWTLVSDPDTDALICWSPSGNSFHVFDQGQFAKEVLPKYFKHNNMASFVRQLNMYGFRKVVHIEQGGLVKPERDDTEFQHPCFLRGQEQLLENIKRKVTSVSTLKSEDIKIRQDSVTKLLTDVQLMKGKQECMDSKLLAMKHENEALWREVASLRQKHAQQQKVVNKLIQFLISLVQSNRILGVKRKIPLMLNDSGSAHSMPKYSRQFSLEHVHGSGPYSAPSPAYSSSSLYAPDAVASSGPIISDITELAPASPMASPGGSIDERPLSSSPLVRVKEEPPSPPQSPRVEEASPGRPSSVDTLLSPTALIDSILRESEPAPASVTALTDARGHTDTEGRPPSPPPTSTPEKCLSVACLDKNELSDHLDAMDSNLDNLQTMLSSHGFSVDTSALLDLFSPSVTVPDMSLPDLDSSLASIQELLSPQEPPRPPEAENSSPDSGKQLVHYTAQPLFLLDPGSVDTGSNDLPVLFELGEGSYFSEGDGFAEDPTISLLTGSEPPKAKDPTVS
ETV1, sequence (P50549 whole entry): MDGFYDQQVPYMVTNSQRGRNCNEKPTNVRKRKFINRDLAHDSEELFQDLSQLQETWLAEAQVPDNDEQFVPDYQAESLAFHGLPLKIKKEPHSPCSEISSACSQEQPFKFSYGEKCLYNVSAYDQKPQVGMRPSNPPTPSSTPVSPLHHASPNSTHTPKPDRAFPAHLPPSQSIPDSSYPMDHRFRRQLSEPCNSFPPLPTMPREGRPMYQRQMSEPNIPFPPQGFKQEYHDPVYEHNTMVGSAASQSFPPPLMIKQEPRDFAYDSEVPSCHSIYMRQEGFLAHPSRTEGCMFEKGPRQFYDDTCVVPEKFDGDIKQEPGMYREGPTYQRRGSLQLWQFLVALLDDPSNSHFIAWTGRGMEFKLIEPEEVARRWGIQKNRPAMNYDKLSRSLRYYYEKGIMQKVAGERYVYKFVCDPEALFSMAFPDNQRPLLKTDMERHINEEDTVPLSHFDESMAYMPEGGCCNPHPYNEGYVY
ETV5, sequence (P41161 whole entry): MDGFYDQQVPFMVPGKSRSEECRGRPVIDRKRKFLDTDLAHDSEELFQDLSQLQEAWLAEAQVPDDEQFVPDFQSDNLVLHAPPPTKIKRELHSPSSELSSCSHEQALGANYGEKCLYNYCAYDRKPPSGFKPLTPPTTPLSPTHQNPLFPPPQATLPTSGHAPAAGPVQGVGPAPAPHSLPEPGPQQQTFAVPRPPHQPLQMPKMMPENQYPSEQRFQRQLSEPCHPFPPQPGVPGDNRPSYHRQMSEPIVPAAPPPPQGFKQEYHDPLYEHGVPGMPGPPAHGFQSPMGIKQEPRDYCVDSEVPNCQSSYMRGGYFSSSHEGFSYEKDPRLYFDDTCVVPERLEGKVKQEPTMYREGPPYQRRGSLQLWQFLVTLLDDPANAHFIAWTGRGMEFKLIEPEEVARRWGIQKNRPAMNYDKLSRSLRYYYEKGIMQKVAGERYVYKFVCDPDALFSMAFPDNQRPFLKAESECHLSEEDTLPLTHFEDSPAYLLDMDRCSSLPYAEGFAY
ELF4, sequence (Q99607 whole entry): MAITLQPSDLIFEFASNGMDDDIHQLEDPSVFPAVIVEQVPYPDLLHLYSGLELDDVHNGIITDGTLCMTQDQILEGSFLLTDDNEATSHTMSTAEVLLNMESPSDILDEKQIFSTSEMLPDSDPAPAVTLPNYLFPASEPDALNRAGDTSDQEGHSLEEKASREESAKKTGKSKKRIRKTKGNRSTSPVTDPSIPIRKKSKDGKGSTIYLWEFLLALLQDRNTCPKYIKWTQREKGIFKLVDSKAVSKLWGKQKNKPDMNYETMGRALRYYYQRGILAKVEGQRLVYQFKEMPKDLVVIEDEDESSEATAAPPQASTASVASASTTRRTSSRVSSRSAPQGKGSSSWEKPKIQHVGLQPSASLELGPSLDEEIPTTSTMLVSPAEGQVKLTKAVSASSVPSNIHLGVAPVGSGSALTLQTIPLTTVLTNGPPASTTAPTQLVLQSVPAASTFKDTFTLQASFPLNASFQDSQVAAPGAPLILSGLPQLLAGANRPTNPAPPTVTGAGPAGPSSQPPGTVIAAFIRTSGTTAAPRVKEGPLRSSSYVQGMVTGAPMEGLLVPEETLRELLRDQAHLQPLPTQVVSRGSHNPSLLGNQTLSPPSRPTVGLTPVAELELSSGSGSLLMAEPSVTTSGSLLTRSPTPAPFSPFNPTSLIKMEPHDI

| Sequence | binding signal (FEV) | binding signal (ETV5) | binding signal (HSF1) | binding signal (SPIC) | binding signal (ELF4) | binding signal (ELK4) | binding signal (ETV2) | binding signal (ELF3) | binding signal (ETV1) |
| --- | --- | --- | --- | --- | --- | --- | --- | --- | --- |
| GTTCCC | 1.27 fold enrichment (6-mer frequency, TF over GST control) | 1.22 fold enrichment (6-mer frequency, TF over GST control) | 1.26 fold enrichment (6-mer frequency, TF over GST control) | 1.38 fold enrichment (6-mer frequency, TF over GST control) | 1.36 fold enrichment (6-mer frequency, TF over GST control) | 1.19 fold enrichment (6-mer frequency, TF over GST control) | 1.12 fold enrichment (6-mer frequency, TF over GST control) | 1.23 fold enrichment (6-mer frequency, TF over GST control) | 1.39 fold enrichment (6-mer frequency, TF over GST control) |
| TGCAAC | 1.39 fold enrichment (6-mer frequency, TF over GST control) | 1.3 fold enrichment (6-mer frequency, TF over GST control) | 1.06 fold enrichment (6-mer frequency, TF over GST control) | 1.19 fold enrichment (6-mer frequency, TF over GST control) | 1.3 fold enrichment (6-mer frequency, TF over GST control) | 1.46 fold enrichment (6-mer frequency, TF over GST control) | 1.31 fold enrichment (6-mer frequency, TF over GST control) | 1.42 fold enrichment (6-mer frequency, TF over GST control) | 1.4 fold enrichment (6-mer frequency, TF over GST control) |
| CCGTAC | 1.24 fold enrichment (6-mer frequency, TF over GST control) | 1.33 fold enrichment (6-mer frequency, TF over GST control) | 1.06 fold enrichment (6-mer frequency, TF over GST control) | 1.18 fold enrichment (6-mer frequency, TF over GST control) | 1.26 fold enrichment (6-mer frequency, TF over GST control) | 1.36 fold enrichment (6-mer frequency, TF over GST control) | 1.42 fold enrichment (6-mer frequency, TF over GST control) | 1.33 fold enrichment (6-mer frequency, TF over GST control) | 1.34 fold enrichment (6-mer frequency, TF over GST control) |
| CAATTG | 1.18 fold enrichment (6-mer frequency, TF over GST control) | 1.2 fold enrichment (6-mer frequency, TF over GST control) | 1.04 fold enrichment (6-mer frequency, TF over GST control) | 1.28 fold enrichment (6-mer frequency, TF over GST control) | 1.27 fold enrichment (6-mer frequency, TF over GST control) | 1.04 fold enrichment (6-mer frequency, TF over GST control) | 1.16 fold enrichment (6-mer frequency, TF over GST control) | 1.32 fold enrichment (6-mer frequency, TF over GST control) | 1.17 fold enrichment (6-mer frequency, TF over GST control) |
| CCTGCA | 1.26 fold enrichment (6-mer frequency, TF over GST control) | 1.39 fold enrichment (6-mer frequency, TF over GST control) | 1.11 fold enrichment (6-mer frequency, TF over GST control) | 1.15 fold enrichment (6-mer frequency, TF over GST control) | 1.3 fold enrichment (6-mer frequency, TF over GST control) | 1.27 fold enrichment (6-mer frequency, TF over GST control) | 1.22 fold enrichment (6-mer frequency, TF over GST control) | 1.68 fold enrichment (6-mer frequency, TF over GST control) | 1.28 fold enrichment (6-mer frequency, TF over GST control) |
| GAACCC | 1.17 fold enrichment (6-mer frequency, TF over GST control) | 1.2 fold enrichment (6-mer frequency, TF over GST control) | 1.03 fold enrichment (6-mer frequency, TF over GST control) | 1.29 fold enrichment (6-mer frequency, TF over GST control) | 1.22 fold enrichment (6-mer frequency, TF over GST control) | 1.2 fold enrichment (6-mer frequency, TF over GST control) | 1 fold enrichment (6-mer frequency, TF over GST control) | 1.05 fold enrichment (6-mer frequency, TF over GST control) | 1.19 fold enrichment (6-mer frequency, TF over GST control) |
| GAAACA | 1.33 fold enrichment (6-mer frequency, TF over GST control) | 1.46 fold enrichment (6-mer frequency, TF over GST control) | 1.22 fold enrichment (6-mer frequency, TF over GST control) | 1.38 fold enrichment (6-mer frequency, TF over GST control) | 1.3 fold enrichment (6-mer frequency, TF over GST control) | 1.22 fold enrichment (6-mer frequency, TF over GST control) | 1.44 fold enrichment (6-mer frequency, TF over GST control) | 1.52 fold enrichment (6-mer frequency, TF over GST control) | 1.26 fold enrichment (6-mer frequency, TF over GST control) |
| GCTATG | 1.15 fold enrichment (6-mer frequency, TF over GST control) | 1.13 fold enrichment (6-mer frequency, TF over GST control) | 1.07 fold enrichment (6-mer frequency, TF over GST control) | 1.22 fold enrichment (6-mer frequency, TF over GST control) | 1.08 fold enrichment (6-mer frequency, TF over GST control) | 1.15 fold enrichment (6-mer frequency, TF over GST control) | 1.38 fold enrichment (6-mer frequency, TF over GST control) | 1.18 fold enrichment (6-mer frequency, TF over GST control) | 1.17 fold enrichment (6-mer frequency, TF over GST control) |
